These results are taken from PubChem BioAssay (NCI).

Among the test systems are HCT-15 colon; HT29 colon; SNB-75 CNS; SNB-19 CNS; U251 CNS; PC-3 prostate; SK-MEL-5 melanoma; UACC-62 melanoma; SK-MEL-28 melanoma.
What all share (assay): NCI-60 one-dose screen, 48 h (100 = growth as untreated, 0 = no growth, -100 = all killed)
Holding throughout (conditions): 10 µM unless noted

The panel holds about 83,000 compounds, 20% with a hit somewhere; the sample as a whole holds those more often.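 In brief: 96-well plates, 48 h treatment, single concentration, percent growth endpoint.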 Values without a mark were called inactive. Active and inactive are the calls of the source. Rule for the calls: active = growth percent below 10; inactive = the rest.

For the molecule `C=C(C)[C@@H]1CC[C@]2(C)[C@H](CC=C3[C@@H]4CC(C)(C)CC[C@]4(C(=O)OC)CC[C@]32C)[C@@]1(C)CC/C(N)=N/O`, the growth in the test with HCT-15 colon is 18.5%; in the test on HT29 colon, 24.3%; in the test on SNB-75 CNS it was 101%; in the test with SNB-19 CNS, 67.9%; in the test with U251 CNS it was -81.8% (active); in the test with PC-3 prostate it was 26.6%. The growth was -19.9% (active) in the test with SK-MEL-5 melanoma, 58.6% in the test with UACC-62 melanoma and 60.9% with SK-MEL-28 melanoma.
For `CC(C)=CCC[C@](C)(O)[C@H]1CC[C@]2(C)[C@@H]1CC[C@@H]1[C@@]3(C)C/C(=C/c4ccc(Br)cc4)C(=O)C(C)(C)[C@@H]3CC[C@]12C`, the growth with HCT-15 colon was 85.4%; with HT29 colon, 77%; in the test on SNB-75 CNS it was -50.3% (active); in the test on SNB-19 CNS it was 95.2%; with U251 CNS, 86.9%; in the test with PC-3 prostate it was 70.5%. Moreover, the growth in the test on SK-MEL-5 melanoma is 96.8%; in the test on UACC-62 melanoma it was 78.6%; in the test with SK-MEL-28 melanoma, 100%.
On to `CC(C)=CCC[C@](C)(O)[C@H]1CC[C@]2(C)[C@@H]1CC[C@@H]1[C@@]3(C)C/C(=C/c4cccc([N+](=O)[O-])c4)C(=O)C(C)(C)[C@@H]3CC[C@]12C`, for which the growth with HCT-15 colon was 83.5%; with HT29 colon it was 55.4%; in the test on SNB-75 CNS, 0.754% (active); in the test with SNB-19 CNS, 96%; with U251 CNS, 85.7%; in the test with PC-3 prostate, 58.2%. In addition, the growth is 101% with SK-MEL-5 melanoma, 78.1% with UACC-62 melanoma and 104% in the test with SK-MEL-28 melanoma.
For `CC(=O)O[C@H]1CC[C@]2(C)[C@H]3C(=O)C=C4[C@@H]5C[C@](C)(C(=O)N6CCCNCC6)CC[C@]5(C)CC[C@@]4(C)[C@]3(C)CC[C@H]2C1(C)C`, the growth in the test on HCT-15 colon is -96.5% (active); in the test with HT29 colon, -63.5% (active); in the test with SNB-75 CNS, 80.1%; with SNB-19 CNS it was 9.77% (active); with U251 CNS, -94.5% (active); with PC-3 prostate, 6.04% (active). Further, the growth was 90.2% with SK-MEL-5 melanoma, 13.7% with UACC-62 melanoma and -74.5% (active) in the test with SK-MEL-28 melanoma.
Consider `COCCNC1=C(Cl)C(=O)c2ccccc2C1=O`, for which the growth with HCT-15 colon is 90.3%; with HT29 colon, 101%; in the test with SNB-75 CNS, 74.5%; in the test with SNB-19 CNS, 102%; in the test with U251 CNS, 91.3%; in the test with PC-3 prostate, 117%. Moreover, the figures for the growth with SK-MEL-5 melanoma, with UACC-62 melanoma and in the test on SK-MEL-28 melanoma were -6.75% (active), 90.9% and 109%, respectively.
On to `O=C1OC(c2ccc(Cl)c(Cl)c2)=C/C1=C/c1cccc([N+](=O)[O-])c1`, for which the growth is 99.1% in the test with HCT-15 colon; 93.7% in the test on HT29 colon; 92.9% in the test with SNB-75 CNS; 94.9% with SNB-19 CNS; 99.2% in the test on U251 CNS; 97.9% in the test with PC-3 prostate. In addition, the growth in the test on SK-MEL-5 melanoma was 102%; in the test on UACC-62 melanoma, 88.7%; with SK-MEL-28 melanoma it was 105%.
Take `CN(C)c1cccc2[nH]c(-c3[nH]ncc3Nc3ccnc(N)n3)nc12`: the growth with HCT-15 colon is -17.1% (active); in the test with HT29 colon it was 0.0531% (active); with SNB-75 CNS, -68.7% (active); in the test on SNB-19 CNS, -3.76% (active); with U251 CNS, -50.1% (active); in the test with PC-3 prostate, 5.95% (active). Also, the values for the growth with SK-MEL-5 melanoma, in the test with UACC-62 melanoma and in the test with SK-MEL-28 melanoma were -98.9% (active), -85.1% (active) and -57.3% (active), respectively.
On to `CC(=O)N1N=C(c2ccc(C)cc2)CC1c1ccc(Oc2ccc(Br)cc2)cc1` (configuration not stated), for which the growth with HCT-15 colon is 80.4%; in the test with HT29 colon, 79%; in the test with SNB-75 CNS it was 73.7%; in the test with SNB-19 CNS, 84.9%; in the test on U251 CNS, 75.3%; with PC-3 prostate, 87%. Also, the figures for the growth with SK-MEL-5 melanoma, in the test with UACC-62 melanoma and in the test with SK-MEL-28 melanoma were 91.7%, 64.4% and 105%, respectively.
`Cc1ccc2[nH]cc(-c3nc(-c4cn(C)c5ncccc45)cs3)c2c1`: the growth in the test with HCT-15 colon was 83%; in the test on HT29 colon, 74.6%; in the test on SNB-75 CNS it was 85%; with SNB-19 CNS it was 109%; in the test on U251 CNS, 94.8%; with PC-3 prostate, 57%. Also, the growth was 76.9% with SK-MEL-5 melanoma, 79.3% with UACC-62 melanoma and 90.6% with SK-MEL-28 melanoma.
For `Nc1c2c(nc3ccc(Br)cc13)CC(c1ccccc1)CC2=O` (configuration not stated), the growth with HCT-15 colon was 21.9%; with HT29 colon it was 15.7%; with SNB-75 CNS it was -1.66% (active); in the test on SNB-19 CNS, 37%; with U251 CNS, 41.8%; in the test on PC-3 prostate it was 40.4%. For the same molecule, the results for the growth in the test with SK-MEL-5 melanoma, with UACC-62 melanoma and in the test on SK-MEL-28 melanoma were 20.1%, 38.1% and 55.5%, respectively.
For `S=c1[nH]nc2ccccn12`, the growth in the test on HCT-15 colon is 101%; with HT29 colon, 87.5%; in the test on SNB-75 CNS it was 88.7%; in the test on SNB-19 CNS it was 110%; with U251 CNS it was 114%; with PC-3 prostate, 108%. Further, the values for the growth with SK-MEL-5 melanoma, with UACC-62 melanoma and in the test with SK-MEL-28 melanoma were 92.3%, 108% and 109%, respectively.
For `Cc1cc2nc3c4cc([N+](=O)[O-])cc([N+](=O)[O-])c4n(CCN(C)C)c3nc2cc1C`, the growth in the test on HCT-15 colon is 57.2%; in the test on HT29 colon, 65.6%; with SNB-75 CNS, 72.3%; with SNB-19 CNS, 68.2%; with U251 CNS, 81.6%; in the test on PC-3 prostate it was 77.1%. For the same molecule, the growth was 92.4% in the test with SK-MEL-5 melanoma, 87% in the test with UACC-62 melanoma and 98.6% in the test on SK-MEL-28 melanoma.
Turning to `COc1ccc(/C=C/C(=O)c2ccc([N+](=O)[O-])cc2)cc1`, the growth in the test on HCT-15 colon was 104%; in the test on HT29 colon, 95.3%; with SNB-75 CNS it was 104%; in the test on SNB-19 CNS, 96.9%; in the test with U251 CNS, 97.5%; with PC-3 prostate it was 92%. Moreover, the growth is 105% in the test with SK-MEL-5 melanoma, 88% in the test on UACC-62 melanoma and 112% in the test on SK-MEL-28 melanoma.
